POLK inh: qHTS for Inhibitors of Polymerase Kappa. purified Pol kappa, fluorescent DNA synthesis assay, 10 min. actives 0.53% (n = 400,000). Potency, µM (highest dose often 107 µM), for the others: at the highest dose activity, negative = inhibition, actives largely listed as inhibitors. DNA polymerase kappa (Homo sapiens), Q9UBT6; also: potency is read from the fitted curve at half-maximal effect; % is scaled to controls: 0 for no effect and ±100 for the full control effect
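10 nM Pol kappa was preincubated with compounds for 15 min at room temperature. Reaction started with 50 nM (final) substrate. Fluorescence read kinetically at 0 and 10 min.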
WRN helicase inh: qHTS for Inhibitors of WRN Helicase. Bifunctional 3'-5' exonuclease/ATP-dependent helicase WRN (Homo sapiens), Q14191. WRN helicase unwinding, fluorescent forked duplex, kinetic. Potency, µM (top dose mostly 114 µM), inactives show top-dose activity change, negative = inhibition, actives largely listed as inhibitors. actives 0.46% (n = 360,000); also: potency is read from the fitted curve at half-maximal effect; % is scaled to controls: 0 for no effect and ±100 for the full control effect; nearly all actives have a fitted effect of over 55% in size
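Kinetic fluorescence helicase assay: unwinding of a quenched forked DNA duplex (100 nM final) with 2 mM ATP final raises red fluorescence (525/598 nm). Compounds sat 15 min at room temperature with 20 nM WRN beforehand.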
POLB inh: qHTS Assay for Inhibitors of DNA Polymerase Beta | Pol beta primer extension/strand displacement, fluorescence kinetic | AID 485314, 2010 | Potency, µM (titrated, usually from 114 µM), inactives show at the top dose activity change, negative = inhibition, actives largely listed as inhibitors | P06746 | actives 1.3% (n = 340,000); also: potency is read from the fitted curve at half-maximal effect; % is scaled to controls: 0 for no effect and ±100 for the full control effect
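Pol beta (10 nM) and compounds were preincubated 15 min at room temperature, then 50 nM substrate (final) started primer extension/strand displacement. Reads were taken at 0 and 10 min; concentration-response data were fitted to a four-parameter Hill equation.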
PI5P4Ka inh: qHTS for Inhibitors of phosphatidylinositol 5-phosphate 4-kinase (PI5P4K) | Phosphatidylinositol 5-phosphate 4-kinase type-2 alpha (Homo sapiens), P48426 | PI5P4Kalpha enzyme, ADP-Glo luminescence, 60 min; active compounds read low | max response, % | actives 1.2% (n = 330,000) | AID 652105, 2013; active = max response of -50% or lower; inconclusive = between -30% and -50%; inactive = -30% or higher; also: value at the top dose of about 77 µM; % is scaled to controls: 0 for no effect and ±100 for the full control effect
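Quantitative HTS of the MLSMR library against PI5P4Kalpha with substrate. ATP added last at 5 microM final; room temperature, 60 minutes. Remaining ATP depleted, ADP converted and read as luminescence.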
POLH inh: qHTS for Inhibitors of Polymerase Eta; actives 1.2% (n = 390,000); Potency, µM (doses to about 114 µM), inactives show at the highest dose activity change, negative = inhibition, most hits filed as inhibitors; AID 588591, 2011; recombinant Pol eta, fluorescent DNA replication assay; also: potency is read from the fitted curve at half-maximal effect; % is scaled to controls: 0 for no effect and ±100 for the full control effect
Target sequence (Q9Y253 whole entry, looked up): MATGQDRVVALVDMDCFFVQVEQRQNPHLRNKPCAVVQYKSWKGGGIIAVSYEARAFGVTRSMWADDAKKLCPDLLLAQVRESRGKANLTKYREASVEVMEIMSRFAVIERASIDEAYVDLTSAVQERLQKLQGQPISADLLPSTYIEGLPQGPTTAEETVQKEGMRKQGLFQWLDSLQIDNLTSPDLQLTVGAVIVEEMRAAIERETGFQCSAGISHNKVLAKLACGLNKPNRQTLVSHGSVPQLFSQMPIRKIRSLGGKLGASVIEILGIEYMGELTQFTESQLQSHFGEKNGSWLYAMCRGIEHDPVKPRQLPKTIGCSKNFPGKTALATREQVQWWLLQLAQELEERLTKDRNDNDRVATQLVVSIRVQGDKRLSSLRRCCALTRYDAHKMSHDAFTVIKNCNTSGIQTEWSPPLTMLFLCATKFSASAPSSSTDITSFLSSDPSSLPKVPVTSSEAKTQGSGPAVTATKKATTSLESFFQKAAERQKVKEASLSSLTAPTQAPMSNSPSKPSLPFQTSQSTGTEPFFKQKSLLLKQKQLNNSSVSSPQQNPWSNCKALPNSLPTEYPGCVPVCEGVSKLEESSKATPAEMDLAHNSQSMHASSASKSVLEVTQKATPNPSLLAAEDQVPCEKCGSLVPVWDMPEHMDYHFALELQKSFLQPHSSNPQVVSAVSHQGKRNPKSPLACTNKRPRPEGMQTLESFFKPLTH
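Pol eta at 10 nM preincubated with compounds 15 min at room temperature; reaction started with fluorescent substrate (50 nM final) and read kinetically at 0 and 10 min.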
POLI inh: qHTS for Inhibitors of Polymerase Iota | Pol iota fluorescent replication assay, 10 min | Potency, µM (series often up to 115 µM), for the others: top-dose activity, negative = inhibition, actives largely listed as inhibitors | actives 1% (n = 390,000) | AID 588590, 2011; also: potency is read from the fitted curve at half-maximal effect
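Fluorescent replication assay read twice, at 0 min and 10 min after adding 50 nM (final) substrate. Enzyme (10 nM) and compounds were first incubated 15 min at room temperature; enzyme-free buffer wells were negative controls.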
PGK validate: qHTS for inhibitors of Phosphogylcerate Kinase: Hit Validation Screen; Potency, µM (series often up to 57.5 µM), for the others: at the highest dose activity change, negative = inhibition, actives largely listed as inhibitors; actives 79% (n = 500); shares compounds with POLK inh; TbPGK coupled GAPDH assay, Kinase-Glo luminescence; also: potency is read from the fitted curve at half-maximal effect; % is scaled to controls: 0 for no effect and ±100 for the full control effect; nearly all actives have a fitted effect of over 65% in size
POLI cherry-pick: qHTS for Inhibitors of Polymerase Iota: Confirmatory Assay for Cherry-picked Compounds | shares compounds with POLK inh | Pol iota primer extension, TAMRA/BHQ fluorescence | Potency, µM, usual class: inhibitors | actives 77% (n = 1,500); also: potency is read from the fitted curve at half-maximal effect
Starred values were filed as active, the others as inactive; ? = inconclusive; · = not tested or not shown; [ ] = another dose, or the depositor's remark. A selection: hits, their analogues and other compounds. The true share with any hit is near 2.8%. Unless noted, calls follow the shape of the dose curve; as a rule, active = well fitted curve in the direction sought with a large enough effect; inconclusive = small, poorly fitted or top-dose-only effect, or another doubt; inactive = no such curve, though single readings can be large; an effect the other way counts as inactive or inconclusive.

SMILES	POLK inh	WRN helicase inh	POLB inh	PI5P4Ka inh	POLH inh	POLI inh	others
CCCCOC(=O)c1ccc(NC(=O)Cn2nnc3sc4c(c3c2=O)CCCC4)cc1	-10%	·	0%	·	·	2%
COC(=O)c1ccc(NC(=O)CN2CCCN(Cc3ccc(Cl)cc3)S2(=O)=O)cc1	-12%[60.1 µM]	·	10%	·	-23%	13%
N/C(=N/OC(=O)c1ccccc1Cl)c1nonc1N	-3%	-5%	37%	-24	-7%	27%	PGK validate=12µM*
CC(C)NC(=O)/C(C#N)=C/c1ccc2c(c1)OCCO2	-16%	4%	39%	6	0%	143%
Cc1ccc(C(=O)Nc2ccc(F)cc2)o1	-14%	-17%	?	1	-13%	-1%
O=C(c1ccc2c3n(nc2c1)-c1ccccc1CO3)N1CCCCC1	6%	7%	5%	-22	-7%	36%	PGK validate=9.2µM*
O=C(C[n+]1c(Cl)cc(Cl)c2ccccc21)c1ccccc1	9%	·	·	·	·	-13%
O=C(O)CCCCN1C(=O)/C(=C\c2ccc(OCc3ccccc3)c(OCc3ccccc3)c2)SC1=S	?	-8%[11.6 µM]	45µM*	0	20µM*	?	POLI cherry-pick=42*
CCCc1cc(=O)oc2cc(OCC(=O)Nc3ccc(S(N)(=O)=O)cc3)ccc12	40µM*	?	89µM*	-4	10µM*	5µM*	POLI cherry-pick=38*
COc1ccccc1C=CC(=O)C=Cc1ccccc1OC	-17%	-5%	·	34	?	?
COc1ccc(C(=O)N[C@H](C(=O)Nc2sccc2C(N)=O)C(C)C)cc1	-13%	-6%	-18%	5	12%	31%
OCc1cnc(SCc2ccccc2F)n1Cc1ccc(F)cc1	0%[60.1 µM]	·	32%	·	-6%	-2%
c1ccc2nc(-c3nc4ccccc4o3)ccc2c1	-11%	?	0%	·	-3%	16%	PGK validate=18µM*
O=C(OCc1cc(=O)n2nc(-c3cccs3)sc2n1)c1ccc(F)cc1	-39%	·	11µM*	·	?	?	POLI cherry-pick=?
Cc1cc[n+](CCC2CCCCC2)cc1	5%	·	·	·	·	-12%
Cc1ccc(S(=O)(=O)NCc2ccc(C(=O)NCCc3ccc(S(N)(=O)=O)cc3)cc2)cc1	-13%	-3%[11.6 µM]	?	1	?	32µM*	POLI cherry-pick=?
C[C@@H]1O[C@@H](O[C@@H]2[C@@H](O)[C@H](OCCc3ccc(O)c(O)c3)O[C@H](CO)[C@H]2OC(=O)/C=C/c2ccc(O)c(O)c2)[C@H](O)[C@H](O)[C@H]1O	22µM*	-23%	·	-26	-5%	?	POLI cherry-pick=21*
COc1ccc2nc3oc(C(=O)NCc4ccccc4OC)cc3cc2c1	5%	·	1%	·	-4%	-2%
CCN(CC)c1ccc(/C=C2\C=Cc3ccccc32)cc1	-7%	·	·	·	·	18%
O=C(Nc1ccccc1)Nc1ccc(C(=O)N2CCCC2)cc1	-16%	-12%	24%	-26	-2%	-27%	PGK validate=16µM*
O=C(O)CCCCCNC(=O)c1ccccc1Br	3%	-5%	38%	·	-12%	-16%

Source: PubChem BioAssay
